Bioassay records as filed in PubChem.
Most compounds without a hit are left out; they make up all but 11% or so of the library.
ALDH1A1 inh = blocks purified human ALDH1A1 activity. P00352. Purified ALDH1A1, NADH fluorescence, propionaldehyde substrate. Potency, µM (doses to about 75.3 µM), inactives show at the highest dose activity, negative = inhibition, hits mostly inhibitors. hit rate 7.3% among 220,000;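 also: potency is read from the fitted curve at half-maximal effect; plate controls were no enzyme wells and a reference inhibitor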
Target sequence (P00352 whole entry, looked up): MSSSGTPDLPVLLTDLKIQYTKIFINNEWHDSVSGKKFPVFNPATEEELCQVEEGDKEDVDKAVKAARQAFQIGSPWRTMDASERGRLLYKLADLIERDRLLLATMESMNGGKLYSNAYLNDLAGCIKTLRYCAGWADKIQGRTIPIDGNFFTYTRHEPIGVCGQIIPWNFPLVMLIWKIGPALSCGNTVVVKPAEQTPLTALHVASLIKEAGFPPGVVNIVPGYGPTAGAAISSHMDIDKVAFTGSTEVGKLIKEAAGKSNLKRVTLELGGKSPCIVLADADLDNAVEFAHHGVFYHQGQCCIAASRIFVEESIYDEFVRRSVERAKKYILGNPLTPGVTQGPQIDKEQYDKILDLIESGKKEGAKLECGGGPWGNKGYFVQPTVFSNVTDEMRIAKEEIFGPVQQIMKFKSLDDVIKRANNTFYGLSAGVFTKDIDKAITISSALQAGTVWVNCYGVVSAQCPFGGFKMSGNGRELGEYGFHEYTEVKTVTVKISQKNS
PNC assembly inh = blocks assembly of the perinucleolar compartment. PC3M PTB-GFP, PNC prevalence imaging, 16 h; stronger effect = lower value. activity change (PNC), negative = inhibition, % at 10 µM. hit rate 3.1% among 140,000;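 active = readout at or below -70, meaning at least 70% loss of cells showing the perinucleolar compartment, a nuclear body marking cancer cells; inconclusive = readout between -30 and a set limit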;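 also: plate controls were DMSO wells for no effect and camptothecin positive control wells for full effect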
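Read-out is percentage of cells bearing a perinucleolar compartment, from automated 20x imaging of fixed, Hoechst-stained PC3M PTB-GFP cells. Cells were seeded 4 h, then exposed 16 h to compound (23 nl of library stock) in duplicate plates.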
HPGD inh = HPGD (human) dehydrogenase inhibition | P15428 | purified HPGD, NADH fluorescence kinetic, PGE2 substrate | Potency, µM, for inactives: at the highest dose activity change, negative = inhibition, hits mostly inhibitors | hit rate 4.3% among 150,000 | AID 894; also: potency is read from the fitted curve at half-maximal effect
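20 nM HPGD preincubated 15 min at room temperature with compound in 50 mM Tris-HCl pH 8, 0.01% Tween 20. Started with 1 mM NAD+ and 30 uM prostaglandin E2; NADH fluorescence (360/450 nm) read 5 times over 30-s intervals, last minus first.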
Active calls of the source: *; ? = inconclusive; / = not tested or not shown; [ ] = another dose, or the depositor's remark. Unless noted, calls follow the shape of the dose curve; as a rule, active = well fitted inhibition curve with a large enough effect (not every such curve was filed as active); inconclusive = small, poorly fitted or top-dose-only effect, or another doubt; inactive = no such curve, though single readings can be large or run the other way. Unless noted, % is scaled to controls: 0 for no effect and ±100 for the full control effect.

SMILES	ALDH1A1 inh	PNC assembly inh	HPGD inh
CCCCOC(=O)c1ccc(NC(=S)NC(=O)c2c(Cl)cnn2C)cc1	?	-26	-26%
COc1ccc(Nc2nc(CN3CCOCC3)nc3sc4c(c23)CCC(C)C4)cc1OC (stereo not drawn)	10%	49	-4%
COc1ccc(NC(=O)CSc2ncnc3c2cnn3Cc2ccccc2)cc1	-26%	-22	-28%
O=[N+]([O-])/C=C/c1cn(Cc2ccccc2)c2ccccc12	16µM*	19	-25%
CCOC(=O)C1=C(C)N=c2s/c(=C\c3ccc(OCC(=O)O)cc3)c(=O)n2C1c1ccc(OC(C)C)cc1 (stereo not drawn)	8%	-1	4.5µM*
COC(=O)c1c(C)oc2ccc(N(C(=O)c3ccncc3)S(=O)(=O)c3ccc(C)cc3)cc12	3%	?	-12%
CCCCCCCC(=O)NNC(=O)CC(=O)Nc1ccccc1C(=O)O	5%	?	-10%
Oc1ccc(Cl)cc1CNc1ccc(Br)cn1	5%	?	14µM*
CC1(C)CC(=O)C=C(NNC(=O)C2CCCCC2)C1	13µM*	?	15%
C[C@H](CCC(=O)NN)[C@@H]1CC[C@@H]2[C@H]3CC[C@H]4C[C@@H](O)CC[C@@]4(C)[C@@H]3CC[C@]21C	-8%[13.5 µM]	/	-9%
O=C(O)C1CC=CCC1C(=O)Nc1ccc(F)c(F)c1 (stereo not drawn)	-3%	-19	-5%
Nc1nc(N)c(CCCCc2ccccc2)c(N)n1	17%[13.5 µM]	/	2%
N[C@H](Cc1ccc(O)c(O)c1)C(=O)O	?	/	-23%
O=Cc1ccsc1B(O)O	1%	/	-5%
O=C(CSCc1ccc(Cl)cc1)N1CCOCC1	8%	17	-2%
CN(C)C(=O)c1ccc(-c2nc(-n3ccnc3)c3ccccc3n2)cc1	1%	/	/
O=C(NCc1ccco1)C1CCN(C(=O)c2cc3sccc3n2Cc2ccc(Cl)cc2)CC1	13µM*	8	-6%
Cc1noc(C)c1-c1nccc(NCc2ccccc2)n1	34%	/	/
Cc1cc(/C=C(\C#N)c2nnc(N3CCOCC3)n2-c2ccccc2)c(C)n1-c1ccccc1	?	-19	-15%
CC1=NN(C(=O)c2c(Br)c(C)nn2C)C(O)(C(F)(F)F)C1 (stereo not drawn)	-3%	-16	-16%
COc1ccc(CCNC(=O)C2CCN(S(C)(=O)=O)CC2)cc1	16µM*	48	-13%
O=C(Cc1c[nH]c2ccccc12)NC1(C(=O)NC2CCCC2)CCCCC1	5%	/	/
O=C(COc1ccc(Cl)cc1)Nc1nnc(-c2ccco2)o1	2%	/	/
COC(=O)c1cn(Cc2cccc(C)c2)nn1	10%	-9	-8%
C=CCNC(=S)NN=C1CCCCCCC1	0.89µM*	/	/
SMILES	ALDH1A1 inh	PNC assembly inh	HPGD inh
CC(O)CNC(=O)C1CCN(Cc2ccc(OCc3ccccc3)cc2)CC1 (stereo not drawn)	20µM*	-26	-4%
CCOc1ccc(C2c3c(oc4ccccc4c3=O)C(=O)N2CCCN2CCOCC2)cc1 (stereo not drawn)	6.3µM*	30	-18%
O=C(Nc1ccc(Cc2ccncc2)cc1)c1cc([N+](=O)[O-])ccc1N1CCOCC1	-3%	/	/
COc1ccc(CN2C(=O)C(O)(CC(=O)c3ccc4c(c3)OCO4)c3ccccc32)cc1OC (stereo not drawn)	4.5µM*	24	-6%
CCCC(=O)c1cc(F)c(N2CCOCC2)cc1C	3%	20	-21%
O=C(O)CN(c1ccc(F)cc1)S(=O)(=O)c1ccc2c(c1)OCCO2	6%	27	-4%
O=C(NC(=S)Nc1ccc(N2CCCCC2)c(Cl)c1)c1ccc2c(c1)OCCO2	10µM*	?	?
COc1ccc(C2=NOC(C(=O)Nc3ccc4c(c3)OCO4)C2)cc1OC (stereo not drawn)	-3%	/	/
COCCN(C(=O)Cc1cccs1)c1nnc(-c2ccncc2)s1	13µM*	-19	-5%
CCCOc1ccc(OCCOCCN2CCc3ccccc3C2)cc1	2%	15	-8%
CCOc1ccc(NC(=O)C2CC(=O)N(C)C(=Nc3ccc4c(c3)OCO4)S2)cc1 (stereo not drawn)	0%	?	-9%
S=c1[nH]cc(-c2ccccc2)n1-c1ccccc1Cl	0.89µM*	22	18µM*
O=C1NC(c2ccccc2)=NC1(NS(=O)(=O)c1ccc(Cl)cc1)C(F)(F)F (stereo not drawn)	-2%	-20	0%
COc1ccc(CC(=O)Nc2ccc3c(c2)CCC3)cc1OC	-7%	-8	-7%
COc1ccccc1NS(=O)(=O)c1ccc2c(c1)n(C)c(=O)n2C	?	7	-6%
Cc1ccc(S(=O)(=O)N2CCOCC2)cc1NC(=O)c1cc2c(s1)CCC2	?	4	-5%
C=CSc1sc(Cl)c(N(C)C)c1[N+](=O)[O-]	7.9µM*	/	/
O=C(NCc1ccccc1)c1nc2ccccc2s1	5%	/	/
N#Cc1cnn2c(-c3ccc(Cl)cc3Cl)ccnc12	-13%	/	/
CC(C)CN1CCC(CN(C)Cc2nc(-c3cnccn3)no2)CC1	-1%	/	/
Nc1nn(-c2cccc(F)n2)cc1-c1ccccc1	-3%	/	/
Cc1ccc(-c2nnc(SCC(=O)N3CCCc4ccccc43)n2N)cc1	13µM*	?	-6%
COc1ccc2c(c1)C(=O)N(c1ccccc1OC)C(=O)C2	18µM*	14	8.9µM*
Cc1cc(C)[n+](-c2ccc(C(C)C)cc2)c2[nH]c(=O)[nH]c(=O)c12	?	63	?
Cc1ccc(CSc2ncn(-c3ccccc3)n2)cc1	16µM*	-27	20µM*
SMILES	ALDH1A1 inh	PNC assembly inh	HPGD inh
COc1cc(OC)cc(-n2nnnc2SCC(=O)NCCc2ccc(OC)c(OC)c2)c1	-3%	/	/
O=C(COc1ccccc1F)N1CCc2ccccc2C1	-1%	/	/
CC(=O)NNc1nc2ccccc2s1	4%	58	-13%
CNc1ccc(Br)cc(C(=O)/C=C/c2cccc(OC)c2)c1=O	14µM*	-15	7.9µM*
O=C(N/N=C/c1c(Cl)cccc1Cl)c1n[nH]c2c1CCCC2	-3%	-2	4µM*
Cc1cc(/C=C2/NC(=O)N(c3ccccc3)C2=O)c(C)n1C(C)C	?	-19	-7%
Cc1oc(-c2ccccc2F)nc1CS(=O)CC(=O)NCc1cccs1 (stereo not drawn)	-3%	1	-6%
CCCCNC(=O)c1onc(CSc2cccc3ccccc23)c1C(=O)O	-11%	11	?
CCOC(=O)C1=C(C)Nc2sc(C(=O)c3ccc(OC)cc3)c(N)c2C1c1ccc(C(=O)OC)cc1 (stereo not drawn)	-1%	167	-19%
COc1ccc(C(=O)Nc2cc(Cl)ccc2C(=O)O)cc1	1%	/	/
Brc1ccc(C=Nc2ccc(Nc3ccccc3)cc2)s1	?	-7	-21%
C=CCOC(=O)/C(=C/c1cccc2ccccc12)NC(=O)c1ccccc1	?	-5	-22%
NC1=C(c2ccc([N+](=O)[O-])cc2)C(=O)CO1	-3%	-25	-13%
Cc1ccc(S(=O)(=O)N2CCCCC2)cc1NC(=O)c1ccc2c(=O)n3c(nc2c1)CCCCC3	14µM*	8	-19%
CCOc1ccc(C(OC(=O)c2ccco2)C(=O)NCc2ccc(C)cc2)cc1 (stereo not drawn)	7%	26	-23%
